Data taken from PubChem BioAssay (NCI).
This is part of a sample that, as a whole, favours compounds with a hit. Of some 79,000 tested, about 15% had one in any assay. Active and inactive are the calls of the source. Cut-off read from the data, not from the text of the source: active = growth inhibition above about 70%; inactive = the rest.

How the values were obtained:
[1] = NCI Yeast Anticancer Drug Screen. Data for the rad52 strain (AID 147);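 note: 0% = growth of vehicle-treated control cultures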; conditions: S. cerevisiae rad52 mutant growth inhibition, stronger effect = higher value
Outline: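 Read-out: growth inhibition versus vehicle-treated controls. Cells were a DNA repair-deficient yeast strain treated with compounds.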

[2] = NCI Yeast Anticancer Drug Screen. Data for the wt1 strain (AID 149);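 note: 0% = growth of vehicle-treated wt1 cultures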; conditions: S. cerevisiae wt1 strain (SPY 50644) growth inhibition, stronger effect = higher value
Outline: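 wt1 yeast, compound-treated; % growth inhibition vs vehicle control.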

[3] = NCI Yeast Anticancer Drug Screen. Data for the rad50EPP+ strain (AID 151);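 note: 0% = growth of vehicle-treated control cultures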; conditions: S. cerevisiae rad50 mutant strain, stronger effect = higher value
Outline: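 Growth inhibition read against vehicle controls in rad50EPP+ yeast, a strain altered in DNA damage repair, after compound exposure.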

[4] = NCI Yeast Anticancer Drug Screen. Data for the mgt1 strain (AID 153); conditions: S. cerevisiae mgt1 mutant growth inhibition, stronger effect = higher value
Outline: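 mgt1 yeast grown with test compound; read-out is growth inhibition versus vehicle-treated cultures.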

[5] = NCI Yeast Anticancer Drug Screen. Data for the rad50 strain (AID 155);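 note: 0% = growth of vehicle-only cultures of the same strain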; conditions: S. cerevisiae rad50 strain growth inhibition, stronger effect = higher value
Outline: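 Genetically altered yeast (DNA repair pathway); compound treatment; growth inhibition vs vehicle ctrl.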

[6] = NCI Yeast Anticancer Drug Screen. Data for the mec2-1 strain (AID 157); conditions: S. cerevisiae mec2-1 strain, stronger effect = higher value
Outline: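 Yeast mec2-1 mutant treated with compound. Readout: growth inhibition vs vehicle controls.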

[7] = NCI Yeast Anticancer Drug Screen. Data for the rad14 strain (AID 159);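 note: 0% = growth of vehicle-treated control cultures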; conditions: S. cerevisiae rad14 strain growth inhibition, stronger effect = higher value
Outline: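 Test compounds were applied to a repair-deficient yeast strain. Its growth was then compared with that of cultures given vehicle alone, and inhibition was expressed relative to those controls.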

[8] = NCI Yeast Anticancer Drug Screen. Data for the sgs1 mgt1 strain (AID 161);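 note: 0% = growth of cultures given vehicle only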; conditions: S. cerevisiae sgs1 mgt1 strain, stronger effect = higher value
Outline: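 Inhibition of yeast growth, normalised to vehicle-treated controls, is reported for a strain bearing genetic alterations in DNA damage repair.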

[9] = NCI Yeast Anticancer Drug Screen. Data for the CLN2oe strain (AID 163);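 note: 0% = growth of vehicle-only control cultures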; conditions: S. cerevisiae CLN2oe strain, stronger effect = higher value
Outline: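 Read-out: yeast growth inhibition, expressed relative to vehicle-only controls. The strain bears an engineered cell-cycle alteration.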

[10] = NCI Yeast Anticancer Drug Screen. Data for the cln2 rad14 strain (AID 165);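 note: 0% = growth equal to vehicle treated cultures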; conditions: S. cerevisiae cln2 rad14 strain, stronger effect = higher value
Outline: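 cln2 rad14 yeast strain; compound exposure; growth inhibition read vs vehicle controls.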

[11] = NCI Yeast Anticancer Drug Screen. Data for the bub3 strain (AID 167); conditions: S. cerevisiae bub3 mutant strain, stronger effect = higher value
Outline: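 Yeast carrying a defined mutation is treated with each compound, and growth is compared with that of vehicle-exposed cells to give inhibition.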

[12] = NCI Yeast Anticancer Drug Screen. Data for the mlh1 strain (AID 171);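 note: 0% = growth of vehicle-treated control cultures of the same strain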; conditions: S. cerevisiae mlh1 strain growth inhibition, stronger effect = higher value
Outline: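 Read-out: growth inhibition versus vehicle controls. Strain: engineered yeast with a defined DNA repair or cell cycle defect, compound-treated.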

[13] = NCI Yeast Anticancer Drug Screen. Data for the sgs1 strain (AID 173);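 note: 0% = growth of vehicle-only control cultures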; conditions: S. cerevisiae sgs1 mutant, stronger effect = higher value
Outline: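 Read-out: yeast growth inhibition relative to vehicle controls, following compound exposure of a strain with a defined DNA repair/cell cycle alteration.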

[14] = NCI Yeast Anticancer Drug Screen. Data for the mlh1 rad18 strain (AID 175); conditions: S. cerevisiae mlh1 rad18 strain growth inhibition, stronger effect = higher value
Outline: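 Yeast w/ defined DNA-repair lesions; compound exposure; growth vs vehicle controls → % inhibition.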

[15] = NCI Yeast Anticancer Drug Screen. Data for the rad18 strain (AID 177); conditions: S. cerevisiae rad18 mutant growth inhibition, stronger effect = higher value
Outline: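 Readout: growth inhibition vs vehicle controls. Cells: genetically altered yeast strain, DNA repair defect.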

[16] = at 5.0 µM (retest, dose inferred, filed as 0.5)
[17] = at 50.0 µM (retest, dose inferred, filed as 5.0)

Measured: growth inhibition

COC(=O)C1=C(C(=O)OC)C2(C)C=CC1O2 (stereo unspecified)
inactive: [1]; at 1.2 µM -1% | [1]; at 3.7 µM -4% | [1]; at 11.0 µM 21% | [2]; at 1.2 µM 0% | [2]; at 3.7 µM 7% | [2]; at 11.0 µM 30% | [2]; at 33.0 µM 62% | [3]; at 1.2 µM -11% | [3]; at 3.7 µM -34% | [3]; at 11.0 µM -12% | [3]; at 33.0 µM 20% | [3]; at 100.0 µM 19% | [4]; at 1.2 µM -4% | [4]; at 3.7 µM -9% | [4]; at 11.0 µM -3% | [4]; at 33.0 µM 32% | [5]; at 1.2 µM -15% | [5]; at 3.7 µM -13% | [5]; [16] -135% | [5]; at 11.0 µM 7% | [5]; [17] 53% | [6]; at 1.2 µM -2% | [6]; at 3.7 µM -1% | [6]; [16] -43% | [6]; at 11.0 µM 1% | [6]; at 33.0 µM 26% | [6]; [17] 43% | [7]; at 1.2 µM 1% | [7]; at 3.7 µM 15% | [7]; at 11.0 µM 17% | [7]; at 33.0 µM 33% | [8]; [16] -55% | [8]; [17] 63% | [9]; at 1.2 µM -7% | [9]; at 3.7 µM -5% | [9]; at 11.0 µM -4% | [9]; at 33.0 µM 15% | [9]; at 100.0 µM 42% | [10]; [16] -46% | [10]; [17] -7% | [10]; at 50.0 µM 19.1% | [11]; at 1.2 µM -9% | [11]; at 3.7 µM -3% | [11]; [16] -62% | [11]; at 11.0 µM 10% | [12]; at 1.2 µM -14% | [12]; at 3.7 µM -10% | [12]; at 11.0 µM -7% | [12]; at 33.0 µM 52% | [13]; at 1.2 µM -4% | [13]; at 3.7 µM -4% | [13]; at 11.0 µM 33% | [14]; [16] -114% | [14]; [17] 48% | [15]; at 1.2 µM -10% | [15]; at 3.7 µM -6% | [15]; at 11.0 µM 10% | [15]; at 33.0 µM 62%
active: [1]; at 33.0 µM 70% | [1]; at 100.0 µM 91% | [2]; at 100.0 µM 93% | [4]; at 100.0 µM 86% | [5]; at 33.0 µM 72% | [5]; at 50.0 µM 81.2% | [5]; at 100.0 µM 91% | [6]; at 50.0 µM 86.8% | [6]; at 100.0 µM 87% | [7]; at 100.0 µM 87% | [8]; at 50.0 µM 82.2% | [11]; at 33.0 µM 75% | [11]; [17] 74% | [11]; at 50.0 µM 89.6% | [11]; at 100.0 µM 94% | [12]; at 100.0 µM 90% | [13]; at 33.0 µM 84% | [13]; at 100.0 µM 95% | [14]; at 50.0 µM 86.2% | [15]; at 100.0 µM 89%

CN(C)c1ccc(Sc2ccc3nc(N)nc(N)c3c2)cc1
inactive: [1]; at 1.2 µM 9% | [1]; at 3.7 µM 28% | [1]; at 11.0 µM 31% | [1]; at 33.0 µM 27% | [1]; at 100.0 µM 51% | [2]; at 1.2 µM 15% | [2]; at 3.7 µM 12% | [2]; at 11.0 µM 10% | [2]; at 33.0 µM -7% | [2]; at 100.0 µM -5% | [3]; at 1.2 µM 15% | [3]; at 3.7 µM 30% | [3]; at 11.0 µM 24% | [3]; at 33.0 µM 30% | [3]; at 100.0 µM 28% | [4]; at 1.2 µM -5% | [4]; at 3.7 µM 2% | [4]; at 11.0 µM -4% | [4]; at 33.0 µM -11% | [4]; at 100.0 µM 7% | [5]; at 1.2 µM -18% | [5]; at 3.7 µM 7% | [5]; [16] 41% | [5]; at 11.0 µM 8% | [5]; at 33.0 µM 5% | [5]; [17] 41% | [5]; at 50.0 µM 60% | [5]; at 100.0 µM 40% | [6]; at 1.2 µM -28% | [6]; at 3.7 µM -28% | [6]; [16] 28% | [6]; at 11.0 µM -4% | [6]; at 33.0 µM 13% | [6]; at 100.0 µM 55% | [7]; at 1.2 µM -15% | [7]; at 3.7 µM -4% | [7]; at 11.0 µM -9% | [7]; at 33.0 µM -14% | [7]; at 100.0 µM 5% | [8]; [16] 29% | [8]; [17] 67% | [8]; at 50.0 µM 60% | [10]; [16] 24% | [10]; [17] 6% | [10]; at 50.0 µM 25.4% | [11]; at 1.2 µM -17% | [11]; at 3.7 µM -11% | [11]; [16] 27% | [11]; at 11.0 µM -20% | [11]; at 33.0 µM -17% | [11]; [17] 43% | [11]; at 50.0 µM 21.9% | [11]; at 100.0 µM -9% | [14]; [16] 34% | [14]; [17] 34% | [14]; at 50.0 µM 51.8% | [15]; at 1.2 µM 3% | [15]; at 3.7 µM -17% | [15]; at 11.0 µM -12% | [15]; at 33.0 µM -17% | [15]; at 100.0 µM 11%
active: [6]; [17] 80% | [6]; at 50.0 µM 89.3%
